DAX1 inh-1: DAX1 (NR0B1) inhibitors on StAR promoter, primary screen, cell-based, luminescence, SF-1 (NR5A1), full-length DAX-1 | HEK293T StAR-luciferase reporter, SF-1/DAX-1 repression relief | AID 652010, 2013 | 370,000 compounds, 1.1% hits | inhibition, % at 6.8 µM;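 active = inhibition above the mean over all tested compounds plus 3 SD, cut at about 3.6% in these data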;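 also: 0% = DAX-1 cells with DMSO and 100% = cells lacking DAX-1 with DMSO; higher inhibition means more luminescence from relief of DAX-1 repression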
hcDAF-12 act: H. contortus DAF-12 nuclear receptor activators, primary screen, cell-based, luminescence, HEK293, lit1-tk-luc reporter | HEK293 hcDAF-12 lit1-tk-luc reporter; 0% DMSO, 100% Δ7-dafachronic acid | activation, % at 6.8 µM | 370,000 compounds, 1.4% hits;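 active = activation above the mean of all tested compounds plus 3 SD, cut at about 5.5% in these data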;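 also: 100% = response to 3 µM Δ7-dafachronic acid high control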
hgDAF-12 ag: H. glycines DAF-12 receptor agonists, primary screen, cell-based, luminescence, HEK293, GAL4 fusion, UAS-luciferase. activation, % at 6.8 µM. Nuclear hormone receptor DAF-12 (Heterodera glycines), GAL4 fusion. HEK293 GAL4-hgDAF12 UAS-luciferase reporter, agonist luminescence; normalized to butyrate control. AID 687014, 2013. 370,000 compounds, 1.8% hits;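 active = activation above a cutoff set at the mean of all screened compounds plus 3 SD, cut at about 10% in these data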;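 also: 0% = DMSO wells and 100% = sodium butyrate wells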
DAX1 inh-2: DAX1 (NR0B1) inhibitors, primary screen, cell-based, HEK293, Gal4-DAX1, luciferase luminescence | Nuclear receptor subfamily 0 group B member 1 (Homo sapiens), P51843 | HEK293 Gal4-DAX1 luciferase reporter | inhibition, % at 6.75 µM | 340,000 compounds, 0.99% hits;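 active = inhibition above the mean over all tested compounds plus 3 SD, cut at about 4.2% in these data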;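 also: 0% = DAX1-transfected cells with DMSO and 100% = empty-vector control cells with DMSO; inhibition shows as a rise in luminescence from relieved DAX1 repression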
Target sequence (P51843 207-470 limits assumed): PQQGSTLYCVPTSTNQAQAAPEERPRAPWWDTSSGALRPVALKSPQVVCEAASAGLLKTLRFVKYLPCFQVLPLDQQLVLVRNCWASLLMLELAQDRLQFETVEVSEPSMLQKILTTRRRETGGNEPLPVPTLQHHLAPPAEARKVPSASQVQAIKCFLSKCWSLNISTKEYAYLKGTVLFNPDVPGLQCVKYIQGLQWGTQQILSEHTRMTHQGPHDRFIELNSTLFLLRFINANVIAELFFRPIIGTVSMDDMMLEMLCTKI
ssDAF-12 act: S. stercoralis DAF-12 nuclear receptor activators, primary screen, cell-based, luminescence, HEK293, GRIP1 co-expression, lit1-tk-luc | Nuclear hormone receptor DAF-12 (Strongyloides stercoralis) | activation, % at 6.8 µM | AID 652126, 2013 | 370,000 compounds, 1% hits | HEK293 ssDAF-12/GRIP1 lit1-tk-luc reporter; % of 3 µM dafachronic acid response;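 active = activation above the mean over all tested compounds plus 3 SD, cut at about 0.9% in these data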;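 also: 0% = DMSO-only wells and 100% = 3 µM delta7-dafachronic acid wells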
LXRb hcDAF ctr: LXR agonists, Gal4 luciferase reporter, confirmation, counter-screen for hcDAF-12 agonist project, cell-based, luminescence, HEK293, H. contortus campaign | HEK293 Gal4-LXR tk-luc reporter, 24 h; normalized: DMSO 0%, positive control 100% | shares compounds with hcDAF-12 act | activation, % at 6.8 µM | 3,400 tested, under 10 active | AID 743027, 2013;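 active = mean percent activation of the reporter above a cutoff set as the average over tested compounds plus their standard deviation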
Target sequence (P55055 whole entry, looked up, the tested form may be a part): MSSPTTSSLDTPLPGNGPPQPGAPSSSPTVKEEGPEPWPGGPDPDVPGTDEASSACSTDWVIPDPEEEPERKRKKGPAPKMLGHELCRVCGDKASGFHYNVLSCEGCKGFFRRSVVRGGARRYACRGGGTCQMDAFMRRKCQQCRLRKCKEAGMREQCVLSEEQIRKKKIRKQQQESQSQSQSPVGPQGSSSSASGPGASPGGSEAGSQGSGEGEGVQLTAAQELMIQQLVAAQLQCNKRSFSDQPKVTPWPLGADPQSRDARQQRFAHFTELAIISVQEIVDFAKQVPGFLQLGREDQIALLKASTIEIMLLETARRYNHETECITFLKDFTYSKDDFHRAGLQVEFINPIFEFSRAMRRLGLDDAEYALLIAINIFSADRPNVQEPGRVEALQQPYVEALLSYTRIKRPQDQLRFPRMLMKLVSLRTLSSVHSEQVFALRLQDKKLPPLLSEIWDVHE
hcDAF12 conf: H. contortus DAF-12 receptor agonists, confirmation, cell-based, luminescence, HEK293, lit1-tk-luc, triplicate | AID 743032, 2013 | shares compounds with hcDAF-12 act | activation, % at 6.8 µM | 3,400 compounds, 61% hits | HEK293 hcDAF-12 lit1-tk-luc reporter; % of Δ7-dafachronic acid response;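 active = mean activation across triplicate tests above the threshold derived from the earlier primary screen, cut at about 5.5% in these data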;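 also: 0% = DMSO only wells and 100% = 3 µM Δ7-dafachronic acid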
Numbers without * were called inactive; nt = no result given. This is a sample that favours compounds with a hit; in the whole collection about 4.1% have one here.

SMILES	DAX1 inh-1	hcDAF-12 act	hgDAF-12 ag	DAX1 inh-2	ssDAF-12 act	LXRb hcDAF ctr	hcDAF12 conf
O=[N+]([O-])c1ccc(Nc2nc(Cl)nc(NCCO)n2)cc1	1.6	6.8*	1.8	-1.0	0.6	-0.1	4.7
Clc1ccccc1Cn1ccc2ccc(-c3ccc4ccn(Cc5ccccc5Cl)c4c3)cc21	-0.8	-1.7	-0.2	nt	-1.1	nt	nt
Cc1ccc2[nH]c(-c3ccccc3)cc(=O)c2c1	2.7	12.9*	4.6	1.0	3.5*	0.8	4.8
CCc1ccc2oc(-c3cc(N)ccc3Cl)nc2c1	2.2	14.1*	9.2	1.5	1.3*	0.8	9.8*
N#Cc1ccc(Cl)cc1NC(=O)COC(=O)[C@H](CCC(N)=O)NC(=O)c1ccc(F)cc1	0.7	9.4*	-0.4	0.3	-0.4	-0.3	1.0
Cc1ccc(C(=O)C2CCN(CC(=O)N3CC(C)CC(C)C3)CC2)cc1 (stereo unspecified)	0.8	-1.8	-1.8	nt	-1.6	nt	nt
N#C/C(=C\c1ccc(N2CCOCC2)o1)c1nc2ccccc2[nH]1	3.5	11.1*	-0.9	2.7	0.2	1.9	5.9*
Cc1cccc(C)c1N=C1NN=C(c2ccccc2F)CS1	0.1	1.4	8.6	2.9	-0.3	nt	nt
O=C(CSc1nnc(Nc2ccccc2F)s1)c1cc2ccccc2o1	-0.2	7.8*	1.9	0.1	-0.1	0.0	2.8
COCCn1c(C)cc(C(=O)CSc2nc3ccccc3o2)c1C	2.2	8.4*	10.1	1.5	0.0	0.9	4.0
C/C(=N\Nc1nc2ccccc2[nH]1)c1ccc2c(c1)OCO2	0.5	-1.4	2.4	-0.3	-2.0	nt	nt
Nc1nc(-c2ccccc2)c(N=Nc2cccc3ccccc23)s1	-0.7	3.3	0.0	0.3	-0.1	nt	nt
CCCCn1c(O)c2n(c1=O)Cc1ccccc1N=C2c1ccc(C)cc1	0.7	7.3*	0.3	nt	0.1	-0.1	3.5
COc1cc2ccccc2cc1C(=O)Nc1nccs1	0.5	10.0*	10.6*	0.8	1.4*	0.6	10.8*
Cc1ccc(O)c(-c2cc(-c3ccc(F)cc3)no2)c1	2.9	18.6*	19.6*	7.7*	4.0*	1.9	18.1*
COc1ccccc1NC(=O)NC(=O)c1ccccc1	0.4	11.0*	9.0	-0.4	0.7	1.0	12.7*
CCOC(=O)Cc1csc(NC(=O)c2sc3nc4c(C)cc(C)cc4cc3c2N)n1	0.4	-0.4	5.2	0.1	-0.1	nt	nt
CCc1nc2nc(C)c(NS(=O)(=O)c3ccc(CC(C)C)cc3)c(=O)n2[nH]1	0.5	-2.0	3.0	-0.5	-0.8	nt	nt
CC(C)(C)C1CCc2c(sc3c2C(=O)NC(c2ccco2)N3)C1 (stereo unspecified)	-0.5	7.5*	0.2	1.5	-0.4	0.4	4.3
CC(=O)/C(N=Nc1cc(C)ccc1O)=C(\C)O	-0.1	9.2*	-0.4	2.2	0.3	0.0	6.3*
C=CCOc1cccn2c(N(C)C(=O)c3ccc(OC)cc3)c(CC)nc12	-1.0	-1.3	5.1	nt	-1.4	nt	nt
CN(C)S(=O)(=O)c1ccc(C(=O)Nc2ccc3c(c2)CCC3)cc1	-0.3	0.3	0.9	-0.1	-1.1	nt	nt
O=C(NC1CCN(Cc2ccccc2)CC1)C1CCN(c2nnc(-n3cccc3)s2)CC1	-2.1	-0.3	-2.2	-3.0	-1.3	nt	nt
Fc1ccc(-c2n[nH]c(=S)n2N=Cc2ccc(-c3ccccc3)cc2)cc1	-1.0	0.1	2.0	nt	0.1	nt	nt
Cc1ccc2nc3c(nc2c1)-c1ccccc1C3=O	0.9	11.2*	4.4	1.2	1.4*	0.4	6.2*
SMILES	DAX1 inh-1	hcDAF-12 act	hgDAF-12 ag	DAX1 inh-2	ssDAF-12 act	LXRb hcDAF ctr	hcDAF12 conf
C=CCn1c(SCC(=O)N2CCN(c3ccccc3)CC2)nc2c([nH]c3ccccc32)c1=O	0.7	9.4*	1.8	2.7	-0.4	-0.2	4.5
O=C1C=C(c2ccccc2Oc2ccccc2)C[C@@H](c2ccc(F)cc2)C1	0.8	-0.8	-1.6	-0.2	-0.5	nt	nt
Cc1cccc(C2c3[nH]c4ccccc4c3CCN2C(=O)c2cc(C(C)C)nc(N)n2)n1 (stereo unspecified)	-0.5	3.6	5.7	0.1	-0.9	nt	nt
COc1ccccc1C(=O)Nc1ccc(N2CCCCC2)cc1	3.5	13.1*	11.1*	3.3	2.7*	1.1	13.8*
O=C(Nc1ncccc1O)c1ccc(Cl)c(S(=O)(=O)N2CCCCCC2)c1	0.6	-0.6	-1.1	-1.5	-1.1	nt	nt
COc1ccc(C2CC(c3cccs3)=Nc3ccccc3S2)cc1 (stereo unspecified)	0.5	8.6*	7.8	2.4	0.3	0.2	4.0
Cc1ccc(C(=O)Cn2c(=N)n(N)c3ccccc32)cc1	1.6	7.5*	9.1	4.6*	1.6*	0.4	4.0
Cc1cc2ccccn2c1C(=O)Nc1ccccc1	0.7	9.7*	4.3	0.9	1.0*	0.4	9.6*
CC(=O)c1cccc(NC(=O)C2CCCN2S(=O)(=O)c2cccs2)c1 (stereo unspecified)	0.1	-0.7	1.8	0.0	-0.7	nt	nt
COc1ccc(OC)c(-c2csc(N3CCC(c4ccccc4)CC3)n2)c1	1.5	0.2	0.7	0.3	-1.6	nt	nt
COC(=O)C1=C(C)N(Cc2ccccc2C(F)(F)F)C(=NCc2ccc3c(c2)OCO3)NC1c1cccc(C(F)(F)F)c1 (stereo unspecified)	-0.4	-1.2	3.4	nt	-1.0	nt	nt
COc1ccc(NC(=O)N(CCc2c(C)[nH]c3ccccc23)Cc2cccs2)cc1OC	-2.7	-1.7	0.8	nt	-1.2	nt	nt
CCOc1ccc2nc(NC(=O)c3ccc(OCC4CCCO4)cc3)sc2c1 (stereo unspecified)	-2.3	-3.3	5.5	0.2	-2.3	nt	nt
Clc1ccc(-c2csc(N3CCOCC3)n2)cc1	1.7	1.4	10.2	0.8	-0.7	nt	nt
COc1cccc(-c2nnc(SCC(=O)Nc3cc(C)ccc3OC)n2N)c1	-1.0	2.9	-0.7	0.0	-1.1	nt	nt
CS(=O)(=O)N1c2ccccc2C[C@H]1Cc1cc2ccccc2o1	nt	1.4	0.7	nt	-0.1	nt	nt

Source: PubChem BioAssay (The Scripps Research Institute Molecular Screening Center)
